Screening data (PubChem)
MsrA inh: bovine MsrA enzyme inhibitors, primary screen, biochemical, absorbance, HTS. purified bovine MsrA, absorbance read-out. inhibition, % at 15.5 µM. 0.75% of 360,000 active. AID 651718, 2012. Methionine sulfoxide reductase A (Bos taurus);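 also: 0% = vehicle wells with enzyme and 100% = reference inhibitor wells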
SMARCA2 act: SMARCA2 (BRM) function activators, primary screen, cell-based, luminescence, high throughput. 1% of 370,000 active. activation, % at 9.1 µM. MG213 cells, MMTV-luciferase reporter, dexamethasone, overnight. AID 652017, 2013; in the data active = activation above about 7.8%;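 also: 0% = vehicle wells and 100% = reference activator wells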
bovine MsrA act: bovine MsrA enzyme activators, primary screen, biochemical, absorbance, HTS | purified bovine MsrA, absorbance read-out | 0.3% of 360,000 active | AID 602163, 2012 | Methionine sulfoxide reductase A (Bos taurus) | activation, % at 10.6 µM; in the data active = activation above about 7.5%;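 also: 0% = vehicle and 100% = reference activator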
KLK7 zymogen act: proKLK7 zymogen activators, primary screen, biochemical, fluorescence intensity; Kallikrein-7 (Homo sapiens), P49862; purified proKLK7, EDANS-DABCYL substrate fluorescence; 100% is mature enzyme control, 0% vehicle; activation, % at 7 µM; 0.9% of 370,000 active; AID 652039, 2013;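 active = activation above the mean of all tested compounds plus 3 SD, computed per campaign excluding outliers beyond control limits, cut at about 13% in these data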
Target sequence (P49862 whole entry, looked up): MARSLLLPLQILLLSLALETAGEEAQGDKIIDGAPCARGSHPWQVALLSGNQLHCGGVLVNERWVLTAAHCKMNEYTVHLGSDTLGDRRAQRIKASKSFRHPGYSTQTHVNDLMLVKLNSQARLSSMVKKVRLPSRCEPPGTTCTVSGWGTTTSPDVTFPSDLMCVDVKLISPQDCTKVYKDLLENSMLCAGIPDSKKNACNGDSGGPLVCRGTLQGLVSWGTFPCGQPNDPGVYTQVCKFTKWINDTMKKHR
MsrA conf: bovine MsrA inhibitors, retest, confirmation, biochemical, absorbance, HTS. purified bovine MsrA, absorbance read-out. inhibition, % at 15.5 µM. shares compounds with MsrA inh. 41% of 2,300 active. AID 651822, 2012;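 also: coupled to thioredoxin reductase with NADPH and selenocystamine and DMSO as substrate; 0% = vehicle only and 100% = full effect of reference inhibitor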
* hit, by the source's call. Compounds with a hit are over-represented: about 2.8% of the library has one in this group of screens. Rule as the data show it, unless noted: active = inhibition above about 4.5%; inactive = the rest.

`COCCn1c(SCC(=O)Nc2ccc(F)cc2)nc2c(c1=O)SCC2` gave MsrA inh 1, SMARCA2 act -3, bovine MsrA act -7 and KLK7 zymogen act 0.
`O=C(NCCc1ccccc1)c1ccc(=O)oc1` gave MsrA inh 8.2*, SMARCA2 act -1, bovine MsrA act -15, KLK7 zymogen act 0 and MsrA conf 8.0*.
`CCOc1ccccc1NC(=O)CSc1nc2ccccc2nc1N1CCOCC1` gave MsrA inh 0, SMARCA2 act -3, bovine MsrA act -3 and KLK7 zymogen act -1.
For Cc1nc2c(OCCOc3ccc(F)cc3)cccn2c1N(C)C(=O)CCC1CCCC1 the results were MsrA inh 2, SMARCA2 act -2, bovine MsrA act -3 and KLK7 zymogen act 1.
`NC(=O)c1ccsc1NC(=O)COC(=O)/C=C/c1ccccc1[N+](=O)[O-]` gave MsrA inh 11*, SMARCA2 act 1, bovine MsrA act -1, KLK7 zymogen act -1 and MsrA conf 9.4*.
CC1=CC(=C(C#N)C#N)C=C(C)N1CCN1CCN(C(=O)Nc2cccc(Cl)c2)CC1 was read as MsrA inh 5.0*, SMARCA2 act 2, bovine MsrA act -3, KLK7 zymogen act 0 and MsrA conf 4.6*.
`C=CCN1C(=O)[C@H](CC(=O)N2CCOCC2)[C@@]2(C(=O)OCC)CCCC=C12` gave SMARCA2 act -1 and KLK7 zymogen act 0.
For CCc1ccc(C(=O)NNC(=S)Nc2ccc(S(N)(=O)=O)cc2)s1 the results were MsrA inh 4.9*, SMARCA2 act -1, bovine MsrA act 2, KLK7 zymogen act 1 and MsrA conf 2.
`COC(=O)[C@@]12CCCCC=C1N(CCc1ccc(Cl)cc1)C(=O)[C@H]2CC(=O)NCc1cccc2ccccc12` gave SMARCA2 act -2 and KLK7 zymogen act -1.
`N#Cc1c(N)[nH]c(C(=O)c2ccccc2)c1-c1ccccc1Br` gave MsrA inh 1, SMARCA2 act -3, bovine MsrA act -1 and KLK7 zymogen act 0.
For COC(=O)COc1ccc2oc(=O)cc(-c3cc4ccccc4o3)c2c1 the results were MsrA inh 15*, SMARCA2 act 5, bovine MsrA act -3, KLK7 zymogen act -2 and MsrA conf 24*.
Screening CCCn1cnc2c(Sc3c([N+](=O)[O-])ncn3C)nc(N)nc21 returned MsrA inh 5, SMARCA2 act -1, bovine MsrA act -1 and KLK7 zymogen act 0.
Screening CN1CCN(CC(=O)Nc2cc(N3CCOCC3)ccc2[N+](=O)[O-])CC1 returned MsrA inh 4.8*, SMARCA2 act 0, bovine MsrA act -3, KLK7 zymogen act -1 and MsrA conf 0.
For Cc1c(C2(O)CCCCC2)[nH]c2ncccc12 the results were MsrA inh 1, SMARCA2 act -1, bovine MsrA act -2 and KLK7 zymogen act 1.
Cn1c(C(C#N)C(=O)c2ccco2)nc2ccccc21 (configuration not stated) was read as MsrA inh 5.1*, SMARCA2 act 3, bovine MsrA act -3, KLK7 zymogen act 0 and MsrA conf 5.5*.
For O=C(O)COc1ccccc1/C=N/NC(=O)c1cc(-c2ccc(Cl)cc2)nc2ccccc12 the results were MsrA inh 5.0*, SMARCA2 act 1, bovine MsrA act -6, KLK7 zymogen act 0 and MsrA conf 4.
`COc1cc(/C=N/Nc2ncnc3sc4c(c23)CCC4)ccc1O` gave MsrA inh 5.5*, SMARCA2 act -1, bovine MsrA act -9, KLK7 zymogen act -2 and MsrA conf 4.
Screening O=C(O)c1ccccc1C(=O)Nc1ccc(Nc2ccc([N+](=O)[O-])cc2[N+](=O)[O-])cc1 returned MsrA inh 5.1*, SMARCA2 act -1, bovine MsrA act -13, KLK7 zymogen act 0 and MsrA conf 3.
CC(C)N1CCC(C)(C(=O)Nc2cc(-c3ccccc3)nn2C)C1 (configuration not stated) was read as MsrA inh 0, SMARCA2 act -2, bovine MsrA act -1 and KLK7 zymogen act 1.
Screening Cc1ccc2oc(C(=O)Nc3nnc(C)s3)c(C)c2c1 returned MsrA inh 0, SMARCA2 act -1, bovine MsrA act -10 and KLK7 zymogen act 0.
`Cc1cc(C(=O)Nc2ccc(Cl)cc2)on1` gave MsrA inh 0, SMARCA2 act -1, bovine MsrA act -2 and KLK7 zymogen act 0.
For CC1C[N+](=C2C=C(N3CCOCC3)CC(C)(C)C2)CC(C)O1 (configuration not stated) the results were MsrA inh 11*, SMARCA2 act -1, bovine MsrA act -13, KLK7 zymogen act 0 and MsrA conf 6.7*.
O=[N+]([O-])c1ccc(NN=CC2CCCCCC2)c([N+](=O)[O-])c1 was read as MsrA inh 0, SMARCA2 act -5, bovine MsrA act -3 and KLK7 zymogen act 0.
`N#Cc1nc(COc2ccc(-c3ccccc3)cc2)oc1NCCCN1CCOCC1` gave MsrA inh 1, SMARCA2 act 1, bovine MsrA act 0 and KLK7 zymogen act 0.
For CCOc1ccccc1-n1c(=S)sc2c(=O)n(-c3ccc(F)cc3)c(SCC(=O)O)nc21 the results were MsrA inh 5.6*, SMARCA2 act -1, bovine MsrA act -3, KLK7 zymogen act 0 and MsrA conf 2.
CCOC(=O)CN1N=C(/C=C/c2ccc(OCC)cc2)CCC1=O was read as MsrA inh 7.2*, SMARCA2 act 0, bovine MsrA act -6, KLK7 zymogen act 1 and MsrA conf 4.
Screening O=C1c2ccccc2NC(c2ccccc2)N1NS(=O)(=O)c1ccccc1 (configuration not stated) returned MsrA inh 0, SMARCA2 act 3, bovine MsrA act -4 and KLK7 zymogen act 2.
O=C(NCc1ccccc1)c1cc(C2COCCN2C(=O)c2ccc3c(c2)CCO3)on1 (configuration not stated) was read as MsrA inh 1, SMARCA2 act -2, bovine MsrA act -8 and KLK7 zymogen act 0.
Screening Oc1[nH]c2ccccc2c1C=Nc1ccccc1 returned MsrA inh 5.1*, SMARCA2 act 0, bovine MsrA act -3, KLK7 zymogen act 4 and MsrA conf 2.
For CN(C)c1ccc(/C=N/NC(N)=S)cc1[N+](=O)[O-] the results were MsrA inh 10*, SMARCA2 act -5, bovine MsrA act -5, KLK7 zymogen act 0 and MsrA conf 7.1*.
`COc1cc(/C=C/C(=O)NC(=O)c2ccccc2O)ccc1O` gave MsrA inh 5.6*, SMARCA2 act 4, bovine MsrA act -4, KLK7 zymogen act -2 and MsrA conf 4.
For CCOC(=O)CNC(=O)CSc1nc(C)cc(C)c1C#N the results were MsrA inh 2, SMARCA2 act -3, bovine MsrA act -2 and KLK7 zymogen act 2.
For N/C(=N\OC(=O)/C=C/c1ccccc1)c1ccccn1 the results were MsrA inh 0, SMARCA2 act 7, bovine MsrA act -4 and KLK7 zymogen act 0.
